# Screens as filed in PubChem BioAssay.
# An excerpt weighted towards active compounds, which were near 12% of everything screened.
# Sm TGR inh: inhibitors of Schistosoma mansoni thioredoxin glutathione reductase; purified TGR, DTNB reduction, TNB absorbance 405 nm; Potency, µM (highest dose often 114 µM), inactives show at the top dose activity change, negative = inhibition, hits mostly inhibitors; 360,000 compounds, 3% hits; AID 485364; active means well fitted inhibition curve with a large enough effect; inconclusive means small, poorly fitted or top-dose-only effect; inactive means no such curve, though single readings can be large or run the other way; further: potency means the concentration at half of the fitted maximal effect; on the % scale 0 is the no-effect control and ±100 the full control effect; nearly all actives have a fitted effect of over 60% in size
#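 First, TGR (20 nM dispensed) and NADPH were mixed with compound. Second, a 15 min room-temperature incubation followed. Third, further NADPH and then DTNB were added to start the reaction. Finally, TNB absorbance was monitored kinetically.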
# CHX counter: counter-screen for Shiga toxin inhibitors: cycloheximide protein synthesis inhibition; cell reporter, cycloheximide protein synthesis inhibition counterscreen; max response, %; 300,000 compounds, 12% hits; AID 2314; in the data active means max response mostly above about 13%, no sharp cut-off; inactive means mostly below about 14%; further: read at 38.3 µM for the half of the compounds with a filed dose; 0% is about no effect
# Shiga inhibitor: Shiga toxin inhibition. Vero cells, Shiga toxin protein synthesis inhibition reporter. inhibition, % at 38.7 µM. 290,000 compounds, 9.2% hits; in the data active means inhibition mostly above about 28%, no sharp cut-off; inactive means mostly below about 43%; further: 0% is about no effect
# FMDV inh: blocks foot and mouth disease virus; 410,000 compounds, 1.2% hits; Potency, µM (titrated, usually from 57.9 µM), for the others: at the top dose activity change, negative = inhibition, actives largely listed as inhibitors; FMDV antiviral cell-based qHTS; calls by dose curve; tested in HEK293T cells; further: read-out not given here; potency means the concentration at half of the fitted maximal effect; on the % scale 0 is the no-effect control and ±100 the full control effect; nearly all actives have a fitted effect of over 45% in size
# Numbers without * were called inactive; i = inactive; u = inconclusive; x = no result given.
SMILES,Sm TGR inh,CHX counter,Shiga inhibitor,FMDV inh
O=C(CSc1nc2ccccc2n1Cc1ccc(F)c(Cl)c1)N1CCN(c2ccc(F)cc2)CC1,6.5%,x,x,u
Cc1ccc(NC(=O)NC(=O)N(C(C)C)S(=O)(=O)c2ccc(C)cc2)cc1,1.3%,22.6*,31.4,0.8%
CCOC(=O)/C(=N\Nc1ccccc1Cl)N1CCN(C)CC1,3.1%,-2.7,-2.2,0.0%
O=C(NCC12CC3CC(CC(C3)C1)C2)c1cc2nc(-c3ccc(Cl)cc3)cc(C(F)(F)F)n2n1,5.1%,x,x,-6.2%
Cc1ccc2nc(NC(=O)COC(=O)c3ccncc3)sc2c1,-1.7%,34.7*,65.8*,45.0%
Cc1cc(Oc2ccc(Cl)cc2)nc(-c2ccccn2)n1,9.1%,-1.5,-3.1,-21.0%
CN(C(=S)Nc1cccnc1)c1ccc(O)cc1,-31.6%,9.0,23.1*,-24.3%
CC(C)(C)c1ccc(OCC(=O)Nc2ccc(-c3nc4cccnc4o3)cc2)cc1,-1.6%,9.2,11.7,12.1%
O=C1N[C@@H](Cc2c[nH]c3ccccc23)C(=O)N[C@H]1Cc1c[nH]c2ccccc12,x,x,x,-7.7%
O=C(Cc1ccc(Cl)cc1)Nc1ccc(Br)cn1,-0.1%,35.8*,71.9*,10.6%
Cc1csc(=NC(=O)c2ccccc2)n1Cc1ccco1,-20.5%,11.0,27.5,x
COc1ccc(C)cc1NC(=O)c1cc2ccccn2n1,-8.0%,x,x,40.8%
Clc1cccc(-c2cc3nc4c(c(N5CCNCC5)n3n2)CCCC4)c1,-0.4%,31.4*,43.0,x
O=c1cc(-c2ccccc2)n2c(SCc3cccc([N+](=O)[O-])c3)nnc2[nH]1,18.9%,x,x,-6.1%
CC(=O)c1sc(NC(=O)c2cnc(Cl)c(Cl)c2)nc1C,-4.6%,14.2*,84.0*,-13.8%
CN(C)c1ccc(NC(=O)CN2C(=O)CN=C(c3ccccc3)c3ccccc32)cc1,-2.6%,-5.6,-6.5,u
COCC(=O)/C=C1\Sc2ccccc2N1C,3.0%,6.8,18.2,x
c1ccc(-c2cc3ccccc3[nH]2)cc1,-25.7%,32.6*,37.4*,18.8%
CCC(=O)N(CCC(c1ccco1)c1ccccc1OC)Cc1cccs1 (stereo not given),17.8µM*,-8.8,-18.5,u
COc1ccc(C(=O)Nc2ccc3ccccc3n2)c(OC)c1OC,1.1%,50.8*,74.0*,-66.3%
CC(=O)N(/N=C1\Sc2ccccc2C1=O)c1ccc(C)cc1C,2.8%,59.4*,121.2*,u
CCc1cccc(C)c1NC(=O)c1cc(S(=O)(=O)N(C)Cc2ccccc2)ccc1F,-5.9%,x,x,u
O=C(CSc1nnc2scc(-c3ccccc3)n12)Nc1nsc(-c2ccccc2)n1,-4.9%,-0.3,-13.8,31.6µM*
O=C(O)CCc1ccc(S(=O)(=O)Nc2ccc(OCc3ccccc3)cc2)cc1,-18.8%,13.8*,44.6*,7.0%
O=C(COc1ccc(Cl)cc1Cl)c1ccc[nH]1,11.7%,30.7*,57.1*,56.3%
SMILES,Sm TGR inh,CHX counter,Shiga inhibitor,FMDV inh
Cc1nn(CC(=O)NC2CC2)c(=O)c2cc3cc(F)ccc3n12,-0.1%,x,x,0.7%
COc1cc(CNc2ccc3[nH]c(=O)[nH]c3c2)ccc1OCc1ccccc1C,-27.4%,22.0,26.5,u
CC(C)(C)OC(=O)N1CCC(c2c(C(=O)N3CCN(c4ccccn4)CC3)cnn2-c2ccc(F)cc2F)CC1,-3.2%,x,x,-13.5%
CC1CCCN(C(=O)CSc2cnc3ccccc3n2)C1 (stereo not given),7.3%,58.2*,111.1*,37.8%
O=C(CCC1CCCCC1)Nc1ccccc1-c1ccccc1,-1.8%,-1.9,3.2,-24.2%
O=C(Cc1ccc(Cl)cc1)Nc1ccccn1,11.5%,35.6*,24.3,0.0%
CCOc1ccc(CCNC(=O)Cn2nnc(-c3ccccc3Cl)n2)cc1OCC,10.4%,x,x,-11.7%
CCOc1ccc(-c2nc(S(=O)(=O)c3ccccc3)c(N3CCC(C(N)=O)CC3)o2)cc1,35.5µM*,-1.1,-4.8,9.5%
Cc1ccc(S(=O)(=O)N2CCN(Cc3cc(Br)ccc3O)CC2)cc1,-8.7%,x,x,-29.4%
CCc1ccc(CNC(=O)c2ccc3c(c2)c(C)c(C)n3Cc2ccccc2)cc1,1.7%,x,x,-1.2%
Cc1cccc(NC(=O)c2onc3c2CCCC3)n1,4.1%,33.3*,22.9,u
O=C(O)/C(=C\C(=O)c1ccccc1)Nc1ccccc1,0.0%,51.4*,83.5*,x
COc1ccc(-c2noc(-c3ccccc3C(=O)NCC3CCCO3)n2)cc1 (stereo not given),-5.7%,19.1*,10.5,3.7%
CCOC(=O)c1ccc(-c2c(C)cc3oc(=O)cc(-c4ccccc4)c3c2C)cc1,x,31.6*,i,u
CC(C)C(=O)N=c1sc2cccc(F)c2n1C,10.1%,10.4*,16.9,15.8%
Cc1cc(C(F)(F)F)c(C#N)c(SCC(=O)Nc2nc3cc(Br)ccc3s2)n1,5.3%,39.4*,32.7*,u
